The list is not random: actives were taken first. Their share in the collection is about 4.7%.
tim23-1 inh: growth inhibitors of tim23-1 mutant yeast, primary screen, luminescence, uHTS; inhibition, % at 20 µM; 330,000 compounds, 1.3% hits; S. cerevisiae tim23-1 growth, BacTiter-Glo luminescence, 24 h;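 active means growth inhibition of the mutant yeast at or above 50%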;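 further: temperature-sensitive mutant grown at 25 °C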
Calb FLC: C. albicans growth inhibition with fluconazole, primary screen, CaCi-2 strain, Alamar Blue fluorescence | C. albicans CaCi-2 (fluconazole-resistant clinical isolate) + fluconazole, 48 h | AID 1979, 2009 | 300,000 compounds, 0.57% hits | growth inhibition, % (test concentration not listed);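 active means growth inhibition above about 58% in most replicates, limit read from the data, passing the limit was not always enough; inconclusive means exactly half the replicates above a set limit; inactive means most replicates below a set limit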;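 further: all wells also contain fluconazole at 8 µg/ml as a sub-toxic cotreatment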
PfHsp90 set2: growth inhibition of PfHsp90-expressing yeast, primary screen, antimalarial PfHsp90 inhibitor project, S. cerevisiae, BacTiter-Glo luminescence, single point, set 2; BacTiter-Glo ATP, 48 h; yeast lacking PDR1 and PDR3 efflux regulators; inhibition, % at 9.4 µM; 310,000 compounds, 0.32% hits;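 active means every replicate shows inhibition above about 80%, whatever the replicate mean, limit read from the data; inconclusive means mean inhibition reaches the set limit but some replicate falls short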
SKKanGAS inh: S. pyogenes SKKanGAS growth inhibitors in kanamycin, primary screen, streptokinase expression inhibitor project, SKKanGAS strain, BacTiter-Glo luminescence; inhibition, % at 7.5 µM; AID 1662, 2009; 300,000 compounds, 1.3% hits; 6 h;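 active means mean replicate score, as percent of positive control median, at least 50; inconclusive means mean below 50 but one replicate at or above 50; inactive means mean and every replicate below 50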;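 further: strain carries kanamycin resistance gene driven by streptokinase promoter and grows in 40 µg/ml kanamycin; loss of luminescence reflects streptokinase promoter inhibition or plain growth inhibition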
TIM10 inh: growth inhibitors of isogenic TIM10 control yeast, primary screen, counter-screen for tim10-1 yeast inhibitor project, luminescence, uHTS; inhibition, % at 10 µM; 330,000 compounds, 1.4% hits; S. cerevisiae TIM10 strain growth, BacTiter-Glo luminescence, 24 h; AID 463195, 2010;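 active means inhibition of 40% or more at the single tested concentration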;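 further: wild-type TIM10 isogenic control strain grown at permissive 25 °C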
tim10-1 inh: growth inhibitors of tim10-1 mutant yeast, primary screen, luminescence, uHTS; inhibition, % at 20 µM; S. cerevisiae tim10-1 ts strain growth, BacTiter-Glo, 24 h; 330,000 compounds, 2.2% hits;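 active means inhibition of at least 40%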;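 further: mutant grown at 25 °C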
tim10-1 conf: growth inhibitors of tim10-1 mutant yeast, confirmation, single concentration, luminescence, S. cerevisiae; inhibition, % at 20 µM; 7,400 compounds, 56% hits; S. cerevisiae tim10-1 ts strain growth, BacTiter-Glo, 24 h; shares compounds with tim10-1 inh; AID 463213, 2010;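 active means inhibition of yeast growth at or above a set limit in either of two repeat tests at 20 µM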;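 further: tim10-1 mutant grown at permissive 25 °C to find synthetic lethal compounds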
TIM10 conf: growth inhibitors of wild-type TIM10 yeast, confirmation, counter-screen for tim10-1 synthetic lethality project, single concentration, luminescence, S. cerevisiae | S. cerevisiae tim10 strain growth, BacTiter-Glo luminescence, 24 h | 4,600 compounds, 63% hits | AID 463215, 2010 | inhibition, % at 10 µM | shares compounds with TIM10 inh;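 active means inhibition of yeast growth at or above a set limit in either of two replicates at 10 µM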; further: this counterscreen used the strain with wild-type TIM10
tim23-1 conf: tim23-1 mutant yeast growth inhibitors, confirmation, luminescence, single concentration. 4,400 compounds, 83% hits. S. cerevisiae tim23-1 growth, BacTiter-Glo luminescence, 24 h. AID 463218, 2010. shares compounds with tim23-1 inh. inhibition, % at 20 µM;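 active means inhibition above about 39% in either of two replicate wells at 20 µM, limit read from the data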;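 further: temperature-sensitive tim23-1 mutant grown at 25 °C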
Hits are given with their value; – = inactive; ? = inconclusive; · = no result given.

SMILES | tim23-1 inh | Calb FLC | PfHsp90 set2 | SKKanGAS inh | TIM10 inh | tim10-1 inh | tim10-1 conf | TIM10 conf | tim23-1 conf
CNc1cnn(-c2ccccc2)c(=O)c1Cl | – | – | – | – | – | – | · | · | ·
COc1ccc(OC)c(S(=O)(=O)Nc2ccc3[nH]c(=O)[nH]c3c2)c1 | – | · | – | – | – | – | · | · | ·
Cc1ccc(Cl)cc1N1CCN(C(=O)CCCn2c(=O)c3cccn3c3cccnc32)CC1 | – | – | – | – | – | – | · | · | ·
O=c1cc(CN2CCc3ccccc32)c2ccc(O)cc2o1 | 51 | ? | – | – | – | 44 | 32 | · | 48
CCOc1ccc(S(=O)(=O)N2CCC(C(=O)NCc3ccccc3CN3CCCC3)CC2)cc1 | – | · | · | · | – | – | · | · | ·
O=C(ON=C1CCN(S(=O)(=O)c2ccccc2)CC1)c1cccc(Cl)c1 | – | – | · | – | 47 | 66 | 67 | 55 | ·
COc1cccc(CNC(=O)C2CCN(S(=O)(=O)c3ccc4c(c3)CC(C)N4C(=O)C3CC3)CC2)c1 (stereo not drawn) | – | – | – | – | – | – | · | · | ·
C=CC[C@@H]1C=C(C)C[C@H](C)C[C@H](OC)[C@H]2O[C@@](O)(C(=O)C(=O)N3CCCC[C@H]3C(=O)O[C@H](/C(C)=C/[C@@H]3CC[C@@H](O)[C@H](OC)C3)[C@H](C)[C@@H](O)CC1=O)[C@H](C)C[C@@H]2OC | 68 | 117 | · | – | 73 | 77 | 79 | 74 | 68
Cc1ccccc1/C(N)=N/OC(=O)/C=C/c1ccccc1 | 73 | ? | – | – | 76 | 76 | 52 | 68 | 56
Oc1cc2c(cc1C(c1ccc(Cl)c(Cl)c1)N1CCCC1)OCO2 (stereo not drawn) | 63 | – | – | – | – | 50 | 39 | · | 45
O=C(NC(=S)Nc1cc(Cl)ccc1N1CCOCC1)c1ccccc1[N+](=O)[O-] | 56.4 | – | – | – | 45.4 | 50.9 | 50.0 | 46.6 | 54.9
O=C(Nc1scc(-c2ccccc2)c1C(=O)O)c1ccc(F)cc1 | 85 | – | – | – | 60 | 67 | 72 | 45 | 86
CCCc1nnc(NC(=O)c2nc(S(=O)(=O)Cc3cccc(C)c3)ncc2Cl)s1 | – | – | – | – | – | – | · | · | ·
O=C1C2C3C=CC(C4CC34)C2C(=O)N1/N=C/c1ccc([N+](=O)[O-])o1 (stereo not drawn) | 76 | – | – | – | 45 | 67 | 55 | 46 | 74
CC(=O)Nc1ccc(S(=O)(=O)N2CCN(c3cc(C)ccc3C)CC2)cc1 | 54 | – | – | – | – | 60 | 49 | · | 47
COc1ccc2oc(=O)c(/C(N)=N/NC(=O)c3ccncc3)cc2c1 | – | – | – | – | – | – | · | · | ·
O=C1NC(=Nc2ccccc2)S/C1=C/c1cccs1 | 62 | ? | – | – | 49 | – | · | 32 | 72
O=C(O)Cc1ccc(NC(=O)Nc2ccc3c(c2)OCO3)cc1 | – | – | – | – | – | – | · | · | ·
Cc1ccccc1-n1ncc2c([N+](=O)[O-])cc([N+](=O)[O-])cc21 | 77.3 | ? | – | – | 68.3 | 48.0 | 35.2 | 75.3 | –
O=[N+]([O-])c1cnc(Nc2ccc(Cl)cn2)c([N+](=O)[O-])c1 | 73 | – | – | – | 50 | 73 | 69 | 33 | 81
Cc1ccc(N=C2NC(=O)/C(=C\c3ccsc3)S2)c(C)c1 | 58 | – | – | – | 47 | 52 | – | – | 66
CCCCN(C(=O)C1=NN(c2ccccc2)C(=O)CC1)c1c(N)n(CC(C)C)c(=O)[nH]c1=O | – | · | – | · | – | – | · | · | ·
O=c1c(CN2CCN(c3ccccn3)CC2)coc2ccccc12 | – | – | – | – | – | – | · | · | ·
CC1CCC(=C(C#N)C(=O)Nc2cccc(Cl)c2)CC1 (stereo not drawn) | 60 | – | – | – | – | 45 | 42 | · | 51
N#C/C(=C\c1ccc(Cl)c([N+](=O)[O-])c1)c1ccccn1 | 60 | – | – | – | 64 | 54 | 66 | 73 | 69
SMILES | tim23-1 inh | Calb FLC | PfHsp90 set2 | SKKanGAS inh | TIM10 inh | tim10-1 inh | tim10-1 conf | TIM10 conf | tim23-1 conf
N#C/C(=C\c1ccc(OCC(N)=O)cc1)S(=O)(=O)c1ccccc1 | – | – | – | – | – | – | · | · | ·
Cc1nc2c(Br)cc(Br)cc2cc1O | 76 | – | – | – | 50 | 71 | 61 | 45 | 83
COc1ccccc1Nc1nc(N)nc(CSC(=S)N2CCCCC2C)n1 (stereo not drawn) | – | – | – | – | 49 | 42 | – | – | ·
CCOC(=O)c1nnc(-c2cccs2)nc1Oc1ccccc1C(=O)OC | 51 | – | – | – | 49 | 41 | – | 35 | 50
COc1ccc(Cl)cc1NC(=O)CN(C)C(=O)c1n[nH]c2ccccc12 | – | – | · | – | – | – | · | · | ·
O=C1c2cccnc2C(Nc2ccc(Br)cc2Br)N1Cc1cccs1 (stereo not drawn) | – | – | · | – | – | – | · | · | ·
O=C1NC(=O)/C(=C/c2ccc(-c3cc(C(=O)O)ccc3Cl)o2)S1 | – | – | – | – | – | – | · | · | ·
O=C(COC(=O)/C=C/C(=O)OCC(=O)NC12CC3CC(CC(C3)C1)C2)NC12CC3CC(CC(C3)C1)C2 | – | – | – | – | 45 | 56 | 43 | – | ·
CCCC(=O)NC(c1ccccc1Cl)c1c(O)ccc2ccccc12 (stereo not drawn) | – | – | – | – | – | – | · | · | ·
Cc1cc(C)cc(OC(=O)CS(=O)c2ccc(C(F)(F)F)cc2[N+](=O)[O-])c1 (stereo not drawn) | 66 | – | – | – | – | 51 | 28 | · | 68
O=c1c(O)c(-c2cccs2)oc2ccc(Cl)cc12 | 52.9 | – | – | 66.4 | 71.8 | 41.6 | 32.4 | 59.1 | 65.9
CCOc1ccccc1N(CC(=O)NCC1CCCO1)C(=O)CCC(=O)Nc1nccs1 (stereo not drawn) | – | – | – | – | – | – | · | · | ·
COc1ccc(-c2cc(-c3cc(C)ccc3O)[nH]n2)cc1 | 69 | – | – | ? | 51 | 52 | 45 | 45 | –
CN(Cc1cnn(Cc2ccccc2)c1)C(=O)CN=C1NS(=O)(=O)c2ccccc21 | – | · | – | · | – | – | · | · | ·
c1ccc(N/N=C(\Cc2nc3ccccc3[nH]2)c2ccccc2)cc1 | 58 | – | – | – | 48 | – | · | – | 60

Screening results deposited in PubChem BioAssay by several laboratories.
